Laboratory results reported in ChEMBL document CHEMBL3988442, “University of Dundee, Small-Polar-MMV Screening Library” (2021).
For some of these results: Entries with a potency or affinity are not part of this list.

Columns and labels:
Set-up in all cases: scale not given: direction of the effect not stated beside the values
[1] = molecular target: Protein translocase subunit SecA (Escherichia coli (strain K12)) (UniProt P10408); experiment: Assay to Identify E. coli SecA ATPase Inhibitors; format: functional; conditions: 30 µM
[2] = molecular target: T1, Ubiquitin-activating enzyme e1, putative (Leishmania donovani (strain BPK282A1)) (UniProt E9BSI1); experiment: Leishmania donovani Ubiquitin Activating Enzyme (LdE1); format: functional; conditions: 30 µM
T1 sequence (whole entry): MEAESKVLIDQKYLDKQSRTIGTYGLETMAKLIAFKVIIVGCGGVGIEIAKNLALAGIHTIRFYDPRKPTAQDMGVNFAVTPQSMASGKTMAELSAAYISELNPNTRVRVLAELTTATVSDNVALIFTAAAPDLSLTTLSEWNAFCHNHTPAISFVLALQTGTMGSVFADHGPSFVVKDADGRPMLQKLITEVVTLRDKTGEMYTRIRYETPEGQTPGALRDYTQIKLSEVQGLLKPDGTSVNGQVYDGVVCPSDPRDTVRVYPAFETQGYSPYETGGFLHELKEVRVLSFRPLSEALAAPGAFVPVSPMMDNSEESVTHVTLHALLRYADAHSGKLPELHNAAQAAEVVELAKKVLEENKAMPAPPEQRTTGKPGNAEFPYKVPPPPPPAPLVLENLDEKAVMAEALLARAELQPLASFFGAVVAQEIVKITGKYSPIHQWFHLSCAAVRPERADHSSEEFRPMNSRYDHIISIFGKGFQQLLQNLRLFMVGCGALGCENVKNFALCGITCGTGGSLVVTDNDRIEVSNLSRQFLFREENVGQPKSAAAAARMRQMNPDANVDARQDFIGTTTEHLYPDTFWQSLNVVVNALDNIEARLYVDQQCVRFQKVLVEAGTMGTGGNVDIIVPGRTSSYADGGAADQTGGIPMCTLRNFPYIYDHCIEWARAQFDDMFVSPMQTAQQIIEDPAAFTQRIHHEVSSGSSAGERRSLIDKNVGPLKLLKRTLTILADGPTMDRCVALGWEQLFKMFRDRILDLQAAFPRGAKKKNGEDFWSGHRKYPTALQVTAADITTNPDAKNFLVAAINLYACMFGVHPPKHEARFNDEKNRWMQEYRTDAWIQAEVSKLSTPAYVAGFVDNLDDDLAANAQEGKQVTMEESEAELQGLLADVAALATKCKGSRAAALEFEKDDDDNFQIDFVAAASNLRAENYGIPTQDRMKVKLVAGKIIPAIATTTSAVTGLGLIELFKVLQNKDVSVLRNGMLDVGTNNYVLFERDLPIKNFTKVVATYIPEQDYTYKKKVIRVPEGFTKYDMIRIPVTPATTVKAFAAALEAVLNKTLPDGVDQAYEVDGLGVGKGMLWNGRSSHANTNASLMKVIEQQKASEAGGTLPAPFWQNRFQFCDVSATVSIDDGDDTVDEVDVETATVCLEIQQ

[3] = molecular target: AMP-activated protein kinase, AMPK (Homo sapiens) (UniProt P54646+O43741+P54619+Q9UGJ0+Q9Y478+Q13131+Q9UGI9); experiment: AMP-dependent Kinase enzyme assay. An in vitro enzyme assay that detects ADP turnover that is directly proportional to AMPK activity. This uses naive AMPK that is activated during the assay with MK-8722; format: functional; conditions: 30 µM
[4] = molecular target: Sialic acid-binding Ig-like lectin 9 (Homo sapiens) (UniProt Q9Y336); experiment: Hs-Siglec9 ALPHAscreen SOP 20170721; conditions: 10 µM
Trypanosoma cruzi = experiment: Trypanosoma cruzi phosphomannomutase and mannose-1-phosphate guanylyltransferase assay; format: functional; conditions: 10 µM
[5] = molecular target: T2, Arginase-2, mitochondrial (Homo sapiens) (UniProt P78540); experiment: in vitro enzyme assay to detect the production of urea directly proportional to the activity of Arginase II; format: functional; conditions: 33.3 µM; further: in the data most compounds retested in dose-response had high values
T2 sequence (whole entry): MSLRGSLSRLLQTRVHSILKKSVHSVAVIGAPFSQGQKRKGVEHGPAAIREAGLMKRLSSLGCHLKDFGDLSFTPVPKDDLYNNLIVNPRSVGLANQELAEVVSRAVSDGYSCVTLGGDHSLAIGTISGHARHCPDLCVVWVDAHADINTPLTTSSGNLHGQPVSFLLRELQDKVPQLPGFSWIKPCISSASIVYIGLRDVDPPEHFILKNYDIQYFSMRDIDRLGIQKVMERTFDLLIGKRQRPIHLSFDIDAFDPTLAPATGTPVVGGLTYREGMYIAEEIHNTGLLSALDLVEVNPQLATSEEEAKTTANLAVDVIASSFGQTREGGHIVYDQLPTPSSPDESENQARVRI

[6] = molecular target: T3, Proteasome subunit beta (Trypanosoma cruzi) (UniProt O96673); experiment: Trypanosoma cruzi proteasome chymotrypsin-like activity (TcProtChymo) assay.; further: in the data most compounds retested in dose-response had high values; format: functional; conditions: 9.37 µM
T3 sequence (whole entry): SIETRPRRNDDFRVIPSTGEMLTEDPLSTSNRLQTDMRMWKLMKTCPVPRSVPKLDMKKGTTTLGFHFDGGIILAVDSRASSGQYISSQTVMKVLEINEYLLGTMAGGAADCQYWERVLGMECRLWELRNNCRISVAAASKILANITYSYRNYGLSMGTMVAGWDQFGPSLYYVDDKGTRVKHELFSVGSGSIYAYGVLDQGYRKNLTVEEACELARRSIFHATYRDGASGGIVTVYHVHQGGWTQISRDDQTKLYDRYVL

Homo sapiens = organism: Homo sapiens; experiment: To identify inhibition of the IFN signalling (Jak-Stat) pathway via expression of an eGFP reporter gene under the control of an IFN-stimulated response element (ISRE) containing MxA promoter.; format: functional; conditions: 30 µM
[7] = molecular target: T4, Tyrosyl-tRNA synthetase, putative (Trypanosoma cruzi (strain CL Brener)) (UniProt Q4DSP6); experiment: Trypanosoma cruzi tyrosyl tRNA synthetase (TcYRS) _High Tyrosine SOP; format: functional; conditions: 30 µM; further: in the data most compounds retested in dose-response had high values
T4 sequence (whole entry): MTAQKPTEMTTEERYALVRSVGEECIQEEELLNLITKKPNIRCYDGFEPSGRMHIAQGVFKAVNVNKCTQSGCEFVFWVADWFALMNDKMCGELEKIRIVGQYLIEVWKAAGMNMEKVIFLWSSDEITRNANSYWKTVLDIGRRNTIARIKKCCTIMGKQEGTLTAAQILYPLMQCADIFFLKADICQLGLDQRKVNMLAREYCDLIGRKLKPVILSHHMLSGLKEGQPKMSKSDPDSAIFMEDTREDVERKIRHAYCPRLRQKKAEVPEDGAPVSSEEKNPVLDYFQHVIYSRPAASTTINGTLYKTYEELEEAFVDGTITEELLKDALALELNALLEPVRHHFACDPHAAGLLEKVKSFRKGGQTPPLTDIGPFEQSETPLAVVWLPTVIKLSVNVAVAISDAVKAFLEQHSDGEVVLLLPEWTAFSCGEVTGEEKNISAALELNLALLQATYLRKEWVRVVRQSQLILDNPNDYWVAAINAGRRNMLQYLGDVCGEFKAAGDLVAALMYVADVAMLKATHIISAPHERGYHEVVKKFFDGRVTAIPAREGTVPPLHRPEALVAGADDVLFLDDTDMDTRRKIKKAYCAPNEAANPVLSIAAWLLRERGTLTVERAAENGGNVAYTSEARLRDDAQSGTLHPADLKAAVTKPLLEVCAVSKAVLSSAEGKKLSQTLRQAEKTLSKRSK

[8] = molecular target: T4, Tyrosyl-tRNA synthetase, putative (Trypanosoma cruzi (strain CL Brener)); experiment: Trypanosoma cruzi tyrosyl tRNA synthetase (TcYRS) SOP; format: functional; conditions: 30 µM
[9] = molecular target: Chromo domain-containing protein 1 (Saccharomyces cerevisiae (strain ATCC 204508 / S288c) (Baker's yeast)) (UniProt P32657); experiment: ScCHD-1 Enzyme Inhibition Assay; format: functional; conditions: 30 µM; further: in the data most compounds retested in dose-response had high values
Sequence of Chromo domain-containing protein 1 (Saccharomyces cerevisiae (strain ATCC 204508 / S288c) (Baker's yeast)) (P32657 whole entry, the tested form may be a part): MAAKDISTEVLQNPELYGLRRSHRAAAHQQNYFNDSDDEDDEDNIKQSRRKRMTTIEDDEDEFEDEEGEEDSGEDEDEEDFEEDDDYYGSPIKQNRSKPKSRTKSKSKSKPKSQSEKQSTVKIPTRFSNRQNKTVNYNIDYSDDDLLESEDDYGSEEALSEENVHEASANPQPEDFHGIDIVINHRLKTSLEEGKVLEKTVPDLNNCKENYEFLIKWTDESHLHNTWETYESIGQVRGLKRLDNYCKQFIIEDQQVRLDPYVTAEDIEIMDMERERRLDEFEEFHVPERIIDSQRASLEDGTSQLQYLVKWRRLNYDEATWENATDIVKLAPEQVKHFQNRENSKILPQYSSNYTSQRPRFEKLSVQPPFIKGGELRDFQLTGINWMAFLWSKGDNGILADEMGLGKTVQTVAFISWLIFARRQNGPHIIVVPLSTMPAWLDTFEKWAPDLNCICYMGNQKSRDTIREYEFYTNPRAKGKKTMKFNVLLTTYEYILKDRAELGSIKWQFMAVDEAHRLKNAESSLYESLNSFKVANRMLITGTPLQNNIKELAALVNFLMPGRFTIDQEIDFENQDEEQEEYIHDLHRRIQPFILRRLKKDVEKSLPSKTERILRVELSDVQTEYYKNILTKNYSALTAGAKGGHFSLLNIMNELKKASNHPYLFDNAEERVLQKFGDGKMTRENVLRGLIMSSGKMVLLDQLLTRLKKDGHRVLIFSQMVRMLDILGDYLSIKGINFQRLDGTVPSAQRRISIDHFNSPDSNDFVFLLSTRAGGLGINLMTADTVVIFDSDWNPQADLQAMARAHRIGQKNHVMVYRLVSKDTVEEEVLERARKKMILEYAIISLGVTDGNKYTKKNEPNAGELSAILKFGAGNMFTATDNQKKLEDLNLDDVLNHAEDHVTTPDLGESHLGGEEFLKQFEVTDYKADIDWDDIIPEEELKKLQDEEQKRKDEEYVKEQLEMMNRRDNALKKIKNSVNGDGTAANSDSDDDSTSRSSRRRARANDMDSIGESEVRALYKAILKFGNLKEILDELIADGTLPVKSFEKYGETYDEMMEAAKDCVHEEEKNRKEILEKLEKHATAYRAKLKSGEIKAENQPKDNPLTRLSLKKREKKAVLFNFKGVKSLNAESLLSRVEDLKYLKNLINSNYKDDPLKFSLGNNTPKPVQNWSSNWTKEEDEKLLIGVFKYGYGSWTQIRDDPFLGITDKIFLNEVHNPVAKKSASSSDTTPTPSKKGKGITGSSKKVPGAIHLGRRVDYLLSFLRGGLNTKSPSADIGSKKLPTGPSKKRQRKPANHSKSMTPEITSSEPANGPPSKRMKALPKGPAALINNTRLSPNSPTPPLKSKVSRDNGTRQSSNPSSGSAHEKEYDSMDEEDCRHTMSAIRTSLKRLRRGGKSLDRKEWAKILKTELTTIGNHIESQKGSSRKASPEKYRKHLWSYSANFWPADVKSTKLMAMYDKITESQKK

Sequence of Sialic acid-binding Ig-like lectin 9 (Homo sapiens) (Q9Y336 whole entry): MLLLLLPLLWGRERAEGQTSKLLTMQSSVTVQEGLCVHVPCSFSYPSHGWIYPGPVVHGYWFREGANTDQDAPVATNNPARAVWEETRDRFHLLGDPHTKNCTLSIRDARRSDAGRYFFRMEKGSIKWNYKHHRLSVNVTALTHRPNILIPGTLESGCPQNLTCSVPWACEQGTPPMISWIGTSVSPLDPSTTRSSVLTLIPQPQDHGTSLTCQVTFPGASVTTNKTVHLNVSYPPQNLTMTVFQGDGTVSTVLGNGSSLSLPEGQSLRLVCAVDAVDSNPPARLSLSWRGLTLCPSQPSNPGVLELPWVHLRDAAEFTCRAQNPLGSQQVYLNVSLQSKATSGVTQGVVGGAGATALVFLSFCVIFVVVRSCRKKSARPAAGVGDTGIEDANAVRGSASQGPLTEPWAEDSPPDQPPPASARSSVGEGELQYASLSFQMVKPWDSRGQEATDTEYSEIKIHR
Sequence of Protein translocase subunit SecA (Escherichia coli (strain K12)) (P10408 whole entry): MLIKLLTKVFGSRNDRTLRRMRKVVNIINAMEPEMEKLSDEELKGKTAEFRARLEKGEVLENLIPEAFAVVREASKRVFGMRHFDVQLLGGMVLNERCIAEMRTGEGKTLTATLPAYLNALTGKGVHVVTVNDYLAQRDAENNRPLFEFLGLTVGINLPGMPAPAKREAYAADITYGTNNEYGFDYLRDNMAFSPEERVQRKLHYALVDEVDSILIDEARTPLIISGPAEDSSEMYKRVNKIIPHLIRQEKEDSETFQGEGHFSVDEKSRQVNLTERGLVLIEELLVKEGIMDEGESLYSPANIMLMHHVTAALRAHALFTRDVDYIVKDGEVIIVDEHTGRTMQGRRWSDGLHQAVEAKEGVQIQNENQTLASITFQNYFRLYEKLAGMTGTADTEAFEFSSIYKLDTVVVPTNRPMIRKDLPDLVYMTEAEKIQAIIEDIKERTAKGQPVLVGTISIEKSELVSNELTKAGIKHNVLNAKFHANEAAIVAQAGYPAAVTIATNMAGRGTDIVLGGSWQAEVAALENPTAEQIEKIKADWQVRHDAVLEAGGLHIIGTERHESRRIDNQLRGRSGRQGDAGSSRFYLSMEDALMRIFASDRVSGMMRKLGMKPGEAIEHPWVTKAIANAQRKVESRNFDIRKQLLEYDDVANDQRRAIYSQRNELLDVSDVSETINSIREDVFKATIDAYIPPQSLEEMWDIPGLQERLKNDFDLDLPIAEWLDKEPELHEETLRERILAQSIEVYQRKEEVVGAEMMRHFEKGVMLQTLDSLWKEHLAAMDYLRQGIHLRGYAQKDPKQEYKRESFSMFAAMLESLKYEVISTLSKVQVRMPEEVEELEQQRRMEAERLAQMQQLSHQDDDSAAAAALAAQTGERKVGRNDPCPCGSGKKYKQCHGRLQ

Structure (SMILES)	Percent Effect [1] [%]	Percent Effect [2] [%]	Percent Effect [3] [%]	Percent Effect [4] [%]	Percent Effect (Trypanosoma cruzi) [%]	Percent Effect [5] [%]	Percent Effect [6] [%]	Percent Effect (Homo sapiens) [%]	Percent Effect [7] [%]	Percent Effect [8] [%]	Percent Effect [9] [%]
CCCC1CCCN(Cc2csc(-c3cnn(C)c3)n2)CC1 (stereo unspecified)	-2.48	-5.26	-0.945	-3.96	-0.376	-5.75	20.4	20.6	8.33	19.5	-4.84
CCCN(CC1COc2ccccc2O1)C(=O)CCn1cncn1 (stereo unspecified)	-3.98	13.2	-1.36	-1.88	-1.5	-0.383	8.52	0.478	7.35	17.1	-2.23
Cn1cccc1C(=O)N1CCn2cc(CNC(=O)CC3CC3)nc2C1	-2.92	13.3	10.1	-5.14	4.13	-0.233	6.61	0.949	8.51	16.7	-6.08
COCCN1C[C@@H]2CCCO[C@@H]2[C@H](N(C)Cc2ccco2)C1	-2.66	10.7	1.93	-6.59	2.56	50.6	11	16.7	7.45	16.7	-2.07
CCc1ccccc1-n1cc(O)c(C(=O)N2CCCCC2)n1	-2.01	-29.7	5.9	-1.13	-4.36	0.185	4.85	20.6	-23.8	-45.1	2
Cc1ccc(CN2CCC3(C2)C(=O)N(CC(C)C)c2ccccc23)s1 (stereo unspecified)	-1.13	-16.2	-0.146	1.8	-6.25	3.75	7.02	7.39	10.9	13.4	-7.96
Cc1ncsc1C(=O)NCCn1nc2ccccn2c1=O	-2.94	13.5	0.246	-6.32	-3.44	2.03	2.51	13.6	8.91	15.8	-7.12
CCOc1ccc(N(CC(=O)c2ccccc2)C2=NCCCCC2)cc1	-1.17	-10.5	6.97	2.61	3.21	-2.37	8.72	-7.49	-1.06	-10.4	4.46
O=C(c1ccc(F)c(F)c1)N1CCCC1CN1CCCC1 (stereo unspecified)	-1.25	7.89	-2.36	-14.5	-3.02	-3.55	15.2	-11.1	7.45	18.2	-8.37
O=C(NCc1cc[nH]n1)N1CCN(c2ccccc2Cl)CC1	-5	23.7	-1.65	3.62	1.96	-0.719	14.1	15.6	7.39	18.5	-10.1
Cc1nn(C)c(N2CCOCC2)c1CNCc1ccc(Cl)s1	-3.24	10.4	2.59	-1.94	2.06	1.9	9.62	11.3	11.4	25.9	-8.79
